Reference: PubChem BioAssay (Tox21)
Unmarked numbers belong to inactive results. Activity calls are given as the source filed them. The call rests on the fitted dose curve; in most records, active means well fitted curve in the direction sought with a large enough effect in the repeat runs; inconclusive means weak or mixed curves; inactive means flat fitted curve, though single readings scatter.

experiment: qHTS assay to test for compound auto fluorescence at 460 nm (blue) in HepG2 cell free culture (AID 720685); conditions: Cell-free culture medium, blue autofluorescence 405/460 nm; series mostly up to 91.3 µM
Text: U.S. Tox21 Program National Center for Advancing Translational Sciences [NCATS] NIH Chemical Genomics Center [NCGC] U.S. Environmental Protection Agency [EPA] National Institutes of Environmental Health Sciences [NIEHS] National Toxicology Program [NTP] U.S. Food and Drug Administration [FDA] Tox21 Assay Overview: Compound auto fluorescence often interferes with screening of the compound library against various biological targets and signaling pathways. Some of these compounds may have fluorophoric properties. Such properties may interfere with the assay outputs resulting in false positives and/or negatives. To decrease such complications and ensure the compound activities are relevant in terms of biological response, the Tox21 10K compound library was screened for auto fluorescence. From the fluorophores used as reporter signals in our screening assays, the auto fluorescence equivalencies of compounds against three fluorophores have been evaluated: Triamterene, Fluorescein and Rose Bengal sodium for blue, green and red fluorescence, respectively. The fluorescence intensities were measured using Excitation/Emission wavelengths at 405/460nm, 485/535nm and 540/590nm for blue, green and red labels, respectively. This assay includes the blue fluorescence data.
Tox21 Assay Protocol Summary: 5 uL of culture medium (MEM containing 10% FBS) per well was dispensed into black wall/clear bottom 1536-well plates using a Multidrop Combi Dispenser (ThermoFisher Scientific, Waltham, MA). After 23 nL compound or DMSO vehicle was transferred into assay plate by a pintool work station (Kalypsys, San Diego, CA), fluorescence intensities in the assay plates were measured by an Envision (PerkinElmer, Shelton, CT) plate reader using three labels for measuring blue, green and red fluorescence at […] 460, 535 and 590nm respectively.
On the % scale 0 is the no-effect control and ±100 the full control effect.

Row | SMILES | fluorescence, % of fluorescent control | outcome
1 | CC(COc1ccccc1)NC(C)C(O)c1ccc(O)cc1 (stereo not given) | -0.0841% [at 18.6 µM] | 
2 | CCCCCCCCNC |  | inactive
3 | Cc1ccc2c(Cl)cc(Cl)c(O)c2n1 |  | inactive
4 | N#CCCCC(C#N)CCC#N (stereo not given) |  | inactive
5 | O=C(O)c1ccc2c(c1)nc(C(=O)NC1CCN(C3CC3)CC1)n2Cc1cc(-c2ccc(Cl)s2)on1 | -0.029% [at 18.6 µM] | 
6 | CCc1c(C)[nH]c2c1C(=O)C(CN1CCOCC1)CC2 (stereo not given) | -0.0691% [at 18.6 µM] | 
7 | COC(=O)c1cc(Cl)ccc1[N+](=O)[O-] |  | inactive
8 | OCCCO |  | inactive
9 | O=C(Nc1ccc2c(c1)Cc1ccccc1-2)C(F)(F)F |  | inactive
10 | O=Cc1ccc(Cl)c([N+](=O)[O-])c1 |  | inactive
11 | CCCC(=O)OCCC(C)C |  | inactive
12 | O=C1OC(=O)C2CC=CCC12 (stereo not given) |  | inactive
13 | C=CC(C)(O)CC/C=C(/C)CCC=C(C)C (stereo not given) |  | inactive
14 | COc1cc(C)c(Cc2cnc(N)nc2N)cc1OC |  | inactive
15 | c1ccc(CCNc2nc(-c3ccccc3)cs2)cc1 |  | inactive
16 | O=C(O)CCc1nc2ccccc2[nH]1 |  | inactive
17 | C=CCCC |  | inactive
18 | CCCCCCCCCCCCCCCCCCCl | -0.0175% [at 3.72 µM] | 
19 | Clc1cc(Cl)c2c(c1)N=C1CCCCCN1C2 |  | inactive
20 | C=CC(C)CCC=C(C)C (stereo not given) |  | inactive

Row | SMILES | fluorescence, % of fluorescent control | outcome
21 | CC[C@H](NC(C)C)[C@H](O)c1ccc(O)c2[nH]c(=O)ccc12 |  | inactive
22 | CC(C)(C)NCC(O)COc1ccc(NC(=O)NC2CCCCC2)cc1 (stereo not given) |  | inactive
23 | CC(C)C[C@H](NC(=O)[C@H](Cc1ccccc1)NC(=O)c1cnccn1)B(O)O |  | inactive
24 | CCOc1ccc2c(c1)C(C)CC(C)(C)N2 (stereo not given) |  | inactive
25 | CC1(C)CC(O)CC(C)(C)N1[O] |  | inactive
26 | O=C(O)c1ccccc1[N+](=O)[O-] |  | inactive
27 | CC(=O)CC/C=C(\C)CC/C=C(\C)CC/C=C(\C)CCC=C(C)C |  | inactive
28 | O=C(O)c1c2ccccc2cc2ccccc12 |  | inactive
29 | CCCCCCCCCCCCSCCOCCO |  | inactive
30 | Cc1ccc(NC(=O)c2ccc(CN3CCN(C)CC3)cc2)cc1Nc1nccc(-c2cccnc2)n1 |  | inactive
31 | N#C[C@@H]1CC(F)(F)CN1C(=O)CNC1CC2CCC(C1)N2c1ncccn1 (stereo not given in full) |  | inactive
32 | O=C(N[C@@H](Cc1ccccc1)[C@@H](O)C(=O)N1C[C@@H](O)[C@@H](O)C1)c1cc2cc(Cl)ccc2[nH]1 |  | inactive
33 | CO[C@@H]1[C@@H](O[C@@H]2O[C@H](C)[C@@H](O[C@H]3C[C@@](C)(O)[C@@H](O)[C@H](C)O3)[C@H](N(C)C)[C@H]2O)[C@@H](CC=O)C[C@@H](C)[C@@H](O[C@@H]2CC[C@H](N(C)C)[C@@H](C)O2)/C=C/C=C/C[C@@H](C)OC(=O)C[C@H]1OC(C)=O |  | inactive
34 | Oc1ccc(CCNCCCCCCNCCc2ccccc2)cc1O |  | inactive
35 | [O-][n+]1ccc(Cl)cc1 |  | inactive
36 | Cc1c(Cl)cccc1Nc1ccccc1C(=O)O |  | inactive
37 | Nc1ccc(C(=O)Oc2ccccc2)c(O)c1 |  | inactive
38 | CCC(CC)C(=O)O |  | inactive
39 | Cc1ccccc1CCO |  | inactive
40 | COc1cc(CNC(=O)CCCC/C=C/C(C)C)ccc1O |  | inactive
